# Results filed as inconclusive are left out. Where a call stands in place of a potency, no number is given. Unmarked numbers belong to inactive results. Calls of active or inactive are those of the source. Unless noted, the call rests on the fitted dose curve; in most records, active means well fitted curve in the direction sought with a large enough effect in the repeat runs; inconclusive means weak or mixed curves; inactive means no such curve, though single readings can be large; an effect the other way counts as inactive or inconclusive.
# Experiments:
# [1] = target: Retinoic acid receptor RXR-alpha (Homo sapiens) (UniProt P19793); test: qHTS assay to identify small molecule agonists of the RXR signaling pathway (AID 1159527; calls by dose curve; further: nearly all actives have a fitted effect of over 35% in size)
# How it was run: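 Agonist mode; 9-cis retinoic acid positive control. HEK 293T UAS-bla reporter cells, 2% charcoal-stripped FBS, 16 hr compound exposure at 37 C/5% CO2. LiveBLAzer B/G FRET substrate 2 hr RT; ex 405, em 460/530 nm.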
# [2] = qHTS assay to identify small molecule agonists of the RXR signaling pathway - cell viability counter screen (AID 1159529); further: series mostly up to about 77 µM; nearly all actives have a fitted effect of over 50% in size
# How it was run: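 Luminescence from CellTiter-Glo (30 min, RT) measured viability in the same wells as the beta-lactamase reporter readout. Cells: GeneBLAzer RXR-alpha HEK 293T, 2% charcoal-stripped FBS. Compound exposure 16 hr, 37 C.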
# [3] = qHTS assay to identify small molecule antagonists of the retinoid acid receptor (RAR) signaling pathway - cell viability counter screen (AID 1159551); further: nearly all actives have a fitted effect of over 35% in size
# How it was run: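 Cytotoxicity counter screen: ATP content quantified by CellTiter-Glo luminescence in C3RL4 cells treated 6 hr at 37 C with compound and retinol (1 uM final). Cells plated at 1,000/well and cultured overnight before dosing.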
# [4] = qHTS assay to identify small molecule antagonists of the retinoic acid receptor (RAR) signaling pathway (AID 1159552; further: nearly all actives have a fitted effect of over 50% in size)
# How it was run: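 Luminescence from a RARE luciferase reporter in C3RL4 cells served as read-out. Cells received compounds together with 1 uM final retinol and incubated 6 hr at 37 C before detection reagent was added for 30 min at room temperature.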
# [5] = qHTS assay to identify small molecule agonists of the retinoic acid receptor (RAR) signaling pathway (AID 1159553)
# How it was run: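 Luminescence was measured 30 min after luciferase reagent addition at room temperature. Before that, C3RL4 reporter cells (1,000 per well, plated overnight) were treated with compound for 6 hr at 37 C and 5% CO2.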
# [6] = qHTS assay to identify small molecule antagonists of the estrogen related receptor (ERR) signaling pathway from Tox21 library - cell viability counter screen (AID 1224834); further: nearly all actives have a fitted effect of over 30% in size
# How it was run: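 CellTiter-Fluor fluorescence, read after 30 min at 37 C, measures viability of ERR cells. Cells plated at 2,000/well and incubated 6 h before pin-tool compound addition, then exposed 17.5 hours at 37 C.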
# [7] = target: Luciferin 4-monooxygenase (Photinus pyralis) (UniProt P08659); test: qHTS assay to identify small molecule inhibitors of firefly luciferase (AID 1224835); further: series mostly up to about 120 µM; nearly all actives have a fitted effect of over 25% in size
# How it was run: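 Quantitative HTS format; KM concentrations of both substrates. Purified P. pyralis FLuc activity quantified from luminescence images.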
# [8] = qHTS assay to identify small molecule antagonists of the constitutive androstane receptor (CAR) signaling pathway - cell viability counter screen (AID 1224837); further: series mostly up to about 92 µM; nearly all actives have a fitted effect of over 45% in size
# How it was run: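 Cytotoxicity counter-screen: CellTiter-Fluor fluorescence after 23 h compound exposure (15-point qHTS) in double-stable HepG2-CYP2B6-hCAR cells, with 50 nM CITCO added.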
# [9] = target: Nuclear receptor subfamily 1 group I member 3 (Homo sapiens) (UniProt Q14994); test: qHTS assay to identify small molecule antagonists of the constitutive androstane receptor (CAR) signaling pathway (AID 1224838);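 further: HepG2 cells stably expressing hCAR with CYP2B6 luciferase reporter stimulated by CITCO; nearly all actives have a fitted effect of over 40% in size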; further: potency means the concentration at half of the fitted maximal effect
# How it was run: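 Antagonism measured as luciferase signal (ONE-Glo, 30 min, room temperature) in CAR-stimulated cells: HepG2-CYP2B6-hCAR double-stable line exposed 24 hr at 37 C to compound in a 15-point series plus 50 nM CITCO.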
# [10] = qHTS assay to identify small molecule agonists of the constitutive androstane receptor (CAR) signaling pathway - cell viability counter screen (AID 1224836); further: series mostly up to about 92 µM; nearly all actives have a fitted effect of over 45% in size
# How it was run: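 Viability read-out: CellTiter-Fluor fluorescence after 23 h compound exposure at 37 C/5% CO2 in double-stable HepG2-CYP2B6-hCAR cells, with PK11195 present at 0.75 uM final; compounds tested in 15-point titration.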
# Nuclear receptor subfamily 1 group I member 3 (Homo sapiens), sequence (Q14994 whole entry, looked up): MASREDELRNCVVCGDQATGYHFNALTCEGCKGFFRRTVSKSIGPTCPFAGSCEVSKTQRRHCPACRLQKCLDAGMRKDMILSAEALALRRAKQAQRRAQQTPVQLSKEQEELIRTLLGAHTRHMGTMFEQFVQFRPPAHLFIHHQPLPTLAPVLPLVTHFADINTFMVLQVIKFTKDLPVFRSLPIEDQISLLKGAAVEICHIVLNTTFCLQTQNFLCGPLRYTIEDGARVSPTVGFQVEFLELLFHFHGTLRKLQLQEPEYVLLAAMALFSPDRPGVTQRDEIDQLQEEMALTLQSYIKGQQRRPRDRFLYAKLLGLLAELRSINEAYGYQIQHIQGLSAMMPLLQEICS
# Luciferin 4-monooxygenase (Photinus pyralis), sequence (P08659 whole entry, looked up): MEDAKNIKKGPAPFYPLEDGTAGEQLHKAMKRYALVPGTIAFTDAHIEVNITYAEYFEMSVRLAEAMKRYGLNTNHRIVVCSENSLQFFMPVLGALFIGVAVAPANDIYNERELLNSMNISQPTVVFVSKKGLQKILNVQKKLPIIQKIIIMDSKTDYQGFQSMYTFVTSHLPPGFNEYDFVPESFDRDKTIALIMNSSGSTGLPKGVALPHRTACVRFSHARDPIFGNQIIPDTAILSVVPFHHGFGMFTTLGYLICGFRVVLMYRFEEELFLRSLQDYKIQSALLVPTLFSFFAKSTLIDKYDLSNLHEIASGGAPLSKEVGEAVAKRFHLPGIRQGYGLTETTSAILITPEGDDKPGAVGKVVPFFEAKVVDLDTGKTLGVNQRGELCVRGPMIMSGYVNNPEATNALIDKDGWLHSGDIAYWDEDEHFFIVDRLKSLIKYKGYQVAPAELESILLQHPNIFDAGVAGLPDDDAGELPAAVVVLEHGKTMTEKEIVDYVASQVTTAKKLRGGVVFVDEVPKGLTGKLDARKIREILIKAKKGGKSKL
# Retinoic acid receptor RXR-alpha (Homo sapiens), sequence (P19793 whole entry, looked up): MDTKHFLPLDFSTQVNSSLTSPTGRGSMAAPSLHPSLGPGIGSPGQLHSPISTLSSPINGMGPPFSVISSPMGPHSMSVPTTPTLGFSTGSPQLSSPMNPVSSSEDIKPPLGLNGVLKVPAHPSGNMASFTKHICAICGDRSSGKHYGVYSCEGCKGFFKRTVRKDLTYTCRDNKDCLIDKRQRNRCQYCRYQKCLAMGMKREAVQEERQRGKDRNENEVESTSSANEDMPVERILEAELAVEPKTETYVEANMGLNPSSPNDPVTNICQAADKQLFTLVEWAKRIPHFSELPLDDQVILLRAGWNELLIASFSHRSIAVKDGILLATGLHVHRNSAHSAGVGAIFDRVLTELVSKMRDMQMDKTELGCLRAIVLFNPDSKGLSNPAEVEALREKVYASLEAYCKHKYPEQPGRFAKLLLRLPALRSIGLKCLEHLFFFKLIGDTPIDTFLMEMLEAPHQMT
Compound,Potency [1],outcome [2],outcome [3],outcome [4],Potency [5],outcome [6],Potency [7],outcome [8],Potency [9],activation [1],"activity change, negative = cytotoxicity [2]","activity change, negative = cytotoxicity [3]","activity, negative = inhibition [4]","viability change, negative = cytotoxic [6]","activity change, negative = inhibition [7]","viability change, negative = cytotoxic [10]","activity change, negative = cytotoxicity [8]","activity, negative = inhibition [9]",outcome [10]
COc1cc(/C=C/C(N)=O)cc(OC)c1OC,inactive,inactive,inactive,inactive,inactive,inactive,inactive,inactive,inactive,,,,,,,,,,
CC1(C)CC(OC(=O)CCCCCCCCC(=O)OC2CC(C)(C)NC(C)(C)C2)CC(C)(C)N1,,,,,inactive,,,,,-1.61% [at 15.8 µM],-17.6% [at 15.8 µM],-0.597% [at 19 µM],10.8% [at 19 µM],-0.749% [at 19 µM],0.839% [at 23.6 µM],-0.169% [at 19 µM],-3.96% [at 19 µM],7.36% [at 19 µM],
CCC(C)C(C)=O (stereo unspecified),inactive,inactive,inactive,inactive,inactive,inactive,inactive,inactive,,,,,,,,,,,
Cc1ccc(C(C)NC(=O)[C@@H](NC(=O)OC(C)C)C(C)C)cc1 (stereo partly specified),inactive,inactive,inactive,inactive,inactive,inactive,inactive,inactive,,,,,,,,,,,
O=C1OCCO1,inactive,inactive,inactive,inactive,inactive,inactive,inactive,inactive,inactive,,,,,,,,,,
CO[C@@]1(NC(=O)Cc2cccs2)C(=O)N2C(C(=O)O)=C(COC(N)=O)CS[C@@H]21,inactive,inactive,inactive,inactive,inactive,inactive,inactive,inactive,inactive,,,,,,,,,,inactive
CN1C[C@@H]2C[C@H]1CN2c1cc2c(cc1F)c(=O)c(C(=O)O)cn2C1CC1,,,,,inactive,,,,,12.3% [at 15.8 µM],0.369% [at 15.8 µM],-0.0754% [at 19 µM],0.455% [at 19 µM],5.48% [at 19 µM],0.0867% [at 23.6 µM],-2.13% [at 19 µM],-13.4% [at 19 µM],-6.55% [at 19 µM],
CC1=C(C(=O)O)N2C(=O)[C@@H](NC(=O)[C@H](N)C3=CCC=CC3)[C@H]2SC1,inactive,inactive,inactive,inactive,inactive,inactive,inactive,inactive,inactive,,,,,,,,,,inactive
CC1(C)O[C@H]2CC(=O)OC[C@]23[C@H]2CC[C@@]4(C)[C@H](c5ccoc5)OC(=O)[C@H]5O[C@]54[C@]2(C)C(=O)C[C@@H]13,inactive,inactive,inactive,inactive,inactive,inactive,inactive,inactive,inactive,,,,,,,,,,inactive
Cc1c(Cl)cccc1Cl,inactive,inactive,inactive,inactive,inactive,inactive,inactive,inactive,inactive,,,,,,,,,,inactive
NCc1ccc(S(N)(=O)=O)cc1,inactive,inactive,inactive,inactive,inactive,inactive,inactive,inactive,inactive,,,,,,,,,,inactive
O=C=NCC1CCCC(CN=C=O)C1 (stereo unspecified),inactive,inactive,inactive,inactive,inactive,inactive,inactive,inactive,inactive,,,,,,,,,,
COC(=O)CCCCC(CCSS/C(CCO)=C(\C)N(C=O)Cc1cnc(C)nc1N)SC(C)=O (stereo unspecified),inactive,inactive,inactive,inactive,inactive,inactive,inactive,inactive,inactive,,,,,,,,,,
CN1CCOC(c2ccccc2)c2ccccc2C1 (stereo unspecified),inactive,inactive,inactive,inactive,inactive,inactive,inactive,inactive,inactive,,,,,,,,,,inactive
c1ccc(-c2nn[nH]n2)cc1,inactive,inactive,inactive,inactive,inactive,inactive,inactive,inactive,inactive,,,,,,,,,,inactive
OCC(O)CN1CCN(c2ccccc2)CC1 (stereo unspecified),inactive,inactive,inactive,inactive,inactive,inactive,inactive,inactive,inactive,,,,,,,,,,inactive
O=C(O)c1cc2ccccc2nc1C(=O)O,inactive,inactive,inactive,inactive,inactive,inactive,inactive,inactive,inactive,,,,,,,,,,inactive
Nc1nnnn1-c1ccccc1,inactive,inactive,inactive,inactive,inactive,inactive,inactive,inactive,inactive,,,,,,,,,,inactive
CC(=O)OCC(=O)Nc1cc(C#N)cc(NC(=O)COC(C)=O)c1Cl,inactive,inactive,inactive,inactive,inactive,inactive,inactive,inactive,inactive,,,,,,,,,,inactive
CC(O)CC(C)O (stereo unspecified),inactive,inactive,inactive,inactive,inactive,inactive,inactive,inactive,inactive,,,,,,,,,,inactive
CC(=O)C(C)O (stereo unspecified),inactive,inactive,inactive,inactive,inactive,inactive,inactive,inactive,inactive,,,,,,,,,,inactive
CC1CCc2c(N3CCC(O)CC3)c(F)cc3c(=O)c(C(=O)O)cn1c23 (stereo unspecified),inactive,inactive,inactive,inactive,inactive,inactive,inactive,inactive,23.7 µM (active),,,,,,,,,,
CCC[C@@H]1C[C@@H](C(=O)N[C@@H]([C@H]2O[C@H](SC)[C@H](O)[C@@H](O)[C@H]2O)[C@@H](C)O)N(C)C1,inactive,inactive,inactive,inactive,inactive,inactive,inactive,inactive,inactive,,,,,,,,,,inactive
O=C(O)CNC(=O)CNC(=O)CNC(=O)CSC(=O)c1ccccc1,inactive,inactive,inactive,inactive,inactive,inactive,inactive,inactive,inactive,,,,,,,,,,inactive

# From PubChem BioAssay (Tox21)
